{"source": "PubChem BioAssay (EPA / NIEHS)", "note": "Results filed as inconclusive are left out. Calls of active or inactive are those of the source. The calls were made as follows: active = hit-call score of the fitted dose curve at least 0.9, where 1 is the maximum; inconclusive = response in the unintended direction; inactive = score below 0.9."}
{"assay": "ACEA_ER_AUC_viability: ACEA Biosciences xCELLigence Real-Time Cell Analysis on Estrogen Receptor Agonism for Viability (AID 2283782);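 also: continuous compound exposure with impedance area under curve over 80 h; hit means loss of impedance signal meaning reduced cell growth or viability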", "method": "ACEA_ER is a cell-based, single-readout assay that uses T47D, a human breast cell line, with measurements taken at 80 hours after chemical dosing in a 96-well plate, although TO2 (mc0.srcf) used a 384-well plate. Differences in plate size can be ignored given data normalization.ACEA_ER_AUC_viability is one of two assay component(s) measured or calculated from the ACEA_ER assay. It is designed to make measurements of real-time cell-growth kinetics, a form of growth reporter, as detected with electrical impedance signals by Real-Time Cell Electrode Sensor (RT-CES) technology.Data from the assay component ACEA_ER_AUC_viability was analyzed in the positive analysis fitting direction relative to DMSO as the negative control and baseline of activity. Using a type of growth reporter, loss-of-signal activity can be used to understand changes in the viability. Furthermore, this assay endpoint can be referred to as a secondary readout, because this assay has produced multiple assay endpoints where this one serves a viability function. To generalize the intended target to other relatable targets, this assay endpoint is annotated to the cell cycle intended target family, where the subfamily is cytotoxicity.\nThe xCELLigence system Multi-E-Plate stations were used to measure the time-dependent response to chemicals. Each compound was tested in an eight-point, 1:4 serial dilution series starting at a maximum final concentration of 100 uM. A maximum starting concentration of 0.5% DMSO was present in the 100 uM chemical samples and was diluted along with the test article dilution series. The screen was performed in biological duplicate using two separate, 96-well, E-Plates 96 for each dilution series (n = 2). Positive controls (MG132 and E2) and a negative control (assay media) were tested in quadruplicate on each testing plate. Then, 0.5% and 0.125% DMSO were tested in duplicates in each plate to serve as solvent controls for the 2 highest concentrations of testing compounds: 100 uM and 25 uM. Reference compounds were tested with 8 concentrations with 1:5 serial dilutions. All screening was carried out by ACEA Biosciences, Inc. (San Diego, CA). T-47D cells purchased from ATCC were maintained in RPMI1640 media supplemented with 10% characterized fetal bovine serum (FBS). Before screening, T-47D cells were preconditioned in assay medium: phenol red-free RPMI1640 supplemented with 10% charcoal-stripped FBS. Cells were then detached and seeded in E-Plates 96 in assay medium. After overnight monitoring of growth once every hour, compounds were added to […] cells and remained in the medium until the end of the experiment. Cellular responses were then recorded once every 5 min for the first 5 h, and once every hour for an additional 100 h."}
{"compound": "NCC(F)(F)C(F)(F)C(F)(F)C(F)(F)F", "outcome": "inactive"}
{"compound": "CCOC(N)=O", "outcome": "inactive"}
{"compound": "CCCCCCCCCCCCCCCCOS(=O)(=O)O", "outcome": "inactive"}
{"compound": "C=CCc1cc(S(=O)(=O)c2ccc(O)c(CC=C)c2)ccc1O", "AC50": "76.7 µM (active)"}
{"compound": "O=C(O)c1ccc2c(c1)nc(C(=O)NC1CCN(C3CC3)CC1)n2Cc1cc(-c2ccc(Cl)s2)on1", "outcome": "inactive"}
{"compound": "Cn1c(=O)c2[nH]cnc2n(C)c1=O", "outcome": "inactive"}
{"compound": "Cn1cc[nH]c1=S", "outcome": "inactive"}
{"compound": "O=S(=O)(O)CCC(F)(F)C(F)(F)C(F)(F)C(F)(F)C(F)(F)C(F)(F)F", "outcome": "inactive"}
{"compound": "OC[C@H]1O[C@@H]2O[C@H]3[C@H](O)[C@@H](O)[C@@H](O[C@H]4[C@H](O)[C@@H](O)[C@@H](O[C@H]5[C@H](O)[C@@H](O)[C@@H](O[C@H]6[C@H](O)[C@@H](O)[C@@H](O[C@H]7[C@H](O)[C@@H](O)[C@@H](O[C@H]1[C@H](O)[C@H]2O)O[C@@H]7CO)O[C@@H]6CO)O[C@@H]5CO)O[C@@H]4CO)O[C@@H]3CO", "outcome": "inactive"}
{"compound": "Cc1ncc([C@@H](CCCCCCc2ccc3c(n2)NCCC3)CC(=O)O)cn1", "AC50": "0.00382 µM (active)"}
{"compound": "S=P(N1CC1)(N1CC1)N1CC1", "AC50": "69 µM (active)"}
{"compound": "FC(F)=C(F)C(F)(F)C(F)(F)C(F)(F)C(F)(F)C(F)(F)C(F)(F)F", "outcome": "inactive"}
{"compound": "NC(=O)NN=Cc1ccc([N+](=O)[O-])o1", "outcome": "inactive"}
{"compound": "COc1cc2c(c(OC)c1OC)-c1ccc(OC)c(=O)cc1[C@@H](NC(C)=O)CC2", "AC50": "0.00238 µM (active)"}
{"compound": "CCN(CC)C(=S)SSC(=S)N(CC)CC", "AC50": "25.4 µM (active)"}
{"compound": "CCCCCCCCCC", "outcome": "inactive"}
{"compound": "OCCC(F)(F)C(F)(F)C(F)(F)C(F)(F)F", "outcome": "inactive"}
{"compound": "Cc1cccc(O)c1C", "outcome": "inactive"}
{"compound": "O=C(Cl)C(F)(F)C(F)(F)C(F)(F)C(=O)Cl", "outcome": "inactive"}
{"compound": "O=C(N[C@H](CO)[C@H](O)c1ccc([N+](=O)[O-])cc1)C(Cl)Cl", "AC50": "73.2 µM (active)"}
{"compound": "FC(F)C(F)(F)COCC1CO1", "note": "(stereo unspecified)", "outcome": "inactive"}
{"compound": "OC(O)(C(F)C(O)(O)C(F)(F)F)C(F)(F)F", "AC50": "75 µM (active)"}
{"compound": "CCCCN1C(=O)[C@@H]([C@H](O)C2CCCCC2)NC(=O)C12CCN(Cc1ccc(Oc3ccc(C(=O)O)cc3)cc1)CC2", "AC50": "64.6 µM (active)"}
{"compound": "COc1cc(C(C)C)c2c(c1)S(=O)(=O)N(COc1cc(=O)n3cccc(OCCN4CCCCC4)c3n1)C2=O", "AC50": "17.4 µM (active)"}
{"compound": "O=C(O)c1cccc(C[C@@H]2COc3ccc(OCc4nc5cc(F)ccc5s4)cc3[C@@H]2O)c1", "outcome": "inactive"}
{"compound": "FC(F)(F)COC(OCC(F)(F)F)OCC(F)(F)F", "outcome": "inactive"}
{"compound": "CCCc1ccccc1", "outcome": "inactive"}
{"compound": "C[C@@H](Oc1ccc(CNC(=O)c2cccnc2Oc2ccc3c(c2)OCO3)c(F)c1)C(=O)O", "outcome": "inactive"}
{"compound": "CCc1ccc(O)c(C(C)(C)C)c1", "AC50": "25.5 µM (active)"}
{"compound": "OC[C@H]1O[C@@](CO)(O[C@H]2O[C@H](CO)[C@@H](O)[C@H](O)[C@H]2O)[C@@H](O)[C@@H]1O", "outcome": "inactive"}
{"compound": "OCc1c[nH]c2ccccc12", "AC50": "87 µM (active)"}
